# This is part of a sample that, as a whole, favours compounds with a hit. Of some 79,000 tested, about 15% had one in any assay. Unmarked numbers belong to inactive results. Active and inactive are the calls of the source. No stated cut-off is given here; in the data, active means growth inhibition above about 70%; inactive means the rest.
# Experiment: NCI Yeast Anticancer Drug Screen. Data for the wt1 strain (AID 149);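 further: 0% = growth of vehicle-treated wt1 cultures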
# Details: S. cerevisiae wt1 strain (SPY 50644) growth inhibition, stronger effect = higher value
# Procedure: Growth inhibition of yeast strains with defined genetic alterations is measured as a screen for potential anti-cancer activity. Selected strains with alterations in DNA damage repair or cell cycle control were exposed to compounds and growth inhibition was measured relative to vehicle treated controls. The strain used in this assay is wt1
Structure (SMILES),growth inhibition (at 1.2 µM) [%],growth inhibition (at 3.7 µM) [%],growth inhibition (at 11.0 µM) [%],growth inhibition (at 33.0 µM),growth inhibition (at 100.0 µM)
CSC(=S)N/N=C(\C)c1cccc(C)n1,-4,-7,-4,19%,99% (active)
C=C1CC(Cn2cc(Br)c(=O)[nH]c2=O)(c2ccc(-c3ccccc3)cc2)OC1=O (stereo not given),1,6,15,26%,83% (active)
CN(N=O)N1C(=O)SCC(c2ccccc2)(c2ccccc2)C1=O,-3,-5,-3,-3%,4%
CCC[CH2][Ge]([CH2]CCC)([CH2]CCC)[O]C(=O)C(OC)c1ccccc1 (stereo not given),-3,-6,-3,30%,97% (active)
C[C@H](CCC(=O)NN)[C@H]1CC[C@H]2[C@@H]3CC[C@@H]4C[C@H](O)CC[C@]4(C)[C@H]3CC[C@]12C,1,0,0,0%,3%
CCOC(=O)c1cc(-c2ccc(Cl)cc2)c([N+](=O)[O-])n1C,1,3,13,68%,96% (active)
COc1ccccc1N=NC(C(=O)c1ccccc1)C(=O)c1ccccc1,6,3,13,96% (active),96% (active)
Cc1ccc(S(=O)(=O)NNC(=S)Nc2cccc3ccccc23)cc1,-3,-2,-1,1%,2%

# Source: PubChem BioAssay (NCI)
